From the supplement of paper PMC8728848 come the findings set out here.

Common to all, as to assay: glycan array binding signal (z-score within array); higher = stronger binding
Details in all cases: glycan notation: IUPAC condensed, linker removed

Test [1] has as its target Fuc(a1-2)[Gal(a1-3)]Gal(b1-4)Glc. A digest of the protocol:
(§1)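 Columns mapping to the same glycan were averaged after glycan names were converted to IUPAC-condensed notation. The data come from 3228 arrays in the Consortium for Functional Glycomics database, limited to those with an available protein sequence. Binding is reported as a within-array Z-score averaged across arrays of one protein sequence and across linkers.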

The target in test [2] is Fuc(a1-3)[Gal(b1-4)]GlcNAc. A digest of the protocol: as §1
In a further test the target is Gal(a1-6)Glc. A digest of the protocol: as §1
The next test has as its target Gal(b1-3)Gal. A digest of the protocol:
as §1

Test [3] concerns the target Gal(b1-3)GalNAc(b1-3)Gal(b1-4)GlcNAc. In a few lines: as §1
Test [4] concerns the target Gal(b1-3)GalNAc(b1-4)[Neu5Ac(a2-3)]Gal(b1-4)Glc. A digest of the protocol:
as §1

Test [5] has as its target Gal(b1-4)GlcNAc(b1-6)[Gal(b1-3)]GalNAc. In a few lines:
as §1

In another test the target is Gal3S(b1-3)GalNAc. A digest of the protocol:
as §1

The target of a further test is Gal3S(b1-4)Glc. A digest of the protocol:
as §1

In a further test the target is Gal3S(b1-4)Glc6S. A digest of the protocol:
as §1

Test [6] deals with GalNAc(b1-3)Gal(a1-4)Gal(b1-4)GlcNAc. In a few lines: as §1
Another test deals with GalNAc(b1-4)GlcNAc. In a few lines: as §1
Test [7] concerns the target Man(a1-2)Man(a1-3)[Man(a1-3)[Man(a1-6)]Man(a1-6)]Man(b1-4)GlcNAc(b1-4)GlcNAc. A digest of the protocol:
as §1

For test [8], the target named is Man(a1-3)[Man(a1-6)]Man(a1-6)[Man(a1-3)]Man(b1-4)GlcNAc(b1-4)GlcNAc. In a few lines:
as §1

Test [9] has as its target Neu5Ac(a2-3)Gal(b1-3)GalNAc(b1-3)Gal(a1-4)Gal(b1-4)Glc. In a few lines:
as §1

The target of test [10] is Neu5Ac(a2-3)Gal(b1-3)[Neu5Ac(a2-6)]GalNAc. A digest of the protocol: as §1
For a further test, the target named is Neu5Ac(a2-3)Gal(b1-4)Glc. A digest of the protocol:
as §1

Test [11] deals with Neu5Ac(a2-3)Gal(b1-4)GlcNAc6S. A digest of the protocol: as §1
For a further test, the target named is Neu5Ac(a2-3)GalNAc. A digest of the protocol: as §1
In test [12] the target is Neu5Ac9Ac(a2-6)Gal(b1-4)GlcNAc. In a few lines: as §1
For test [13], the target named is Fuc(a1-2)[GalNAc(a1-3)]Gal. A digest of the protocol: as §1
In test [14] the target is Fuc(a1-2)[GalNAc(a1-3)]Gal(b1-4)Glc. In a few lines:
as §1

Test [15] addresses Fuc(a1-2)[GalNAc(a1-3)]Gal(b1-4)GlcNAc. In a few lines: as §1
Test [16] has as its target Fuc(a1-2)[GalNAc(a1-3)]Gal(b1-4)[Fuc(a1-3)]GlcNAc. A digest of the protocol:
as §1

Test [17] has as its target Fuc(a1-2)[GalNAc(a1-4)]Gal(b1-4)GlcNAc. A digest of the protocol: as §1
The target of test [18] is Fuc(a1-3)[Gal(b1-4)]GlcNAc(b1-2)Man(a1-3)[Fuc(a1-3)[Gal(b1-4)]GlcNAc(b1-2)Man(a1-6)]Man(b1-4)GlcNAc(b1-4)GlcNAc. In a few lines:
as §1

Test [19] addresses Fuc(a1-3)[Gal(b1-4)]GlcNAc(b1-4)Gal(b1-4)[Fuc(a1-3)]GlcNAc(b1-4)Gal(b1-4)[Fuc(a1-3)]GlcNAc. In a few lines:
as §1

The target of a further test is Fuc(b1-3)GlcNAc. A digest of the protocol:
as §1

The target of a further test is GlcA(b1-3)Gal. In a few lines:
as §1

For the next test, the target named is GlcNAc(b1-6)GalNAc. In a few lines:
as §1

A further test has as its target GlcNAc3Prop(b1-4)GlcNAc. A digest of the protocol: as §1
A further test concerns the target Man(b1-4)GlcNAc. In a few lines: as §1
Test [20] deals with Neu5Ac(a2-3)Gal(b1-4)[Fuc(a1-3)]GlcNAc(b1-3)Gal(b1-4)[Fuc(a1-3)]GlcNAc(b1-3)Gal(b1-4)[Fuc(a1-3)]GlcNAc. A digest of the protocol:
as §1

Test [21] concerns the target Neu5Ac(a2-8)Neu5Ac(a2-8)Neu5Ac. In a few lines: as §1
For a further test, the target named is Neu5Gc(a2-3)Gal(b1-4)Glc. In a few lines: as §1
The next test addresses Gal(a1-3)Gal. A digest of the protocol: as §1
Test [22] deals with Gal(a1-3)Gal(b1-4)[Fuc(a1-3)]GlcNAc(b1-2)Man(a1-3)[Gal(a1-3)Gal(b1-4)[Fuc(a1-3)]GlcNAc(b1-2)Man(a1-6)]Man(b1-4)GlcNAc(b1-4)GlcNAc. In a few lines: as §1
The next test deals with Gal(a1-3)GalNAc. A digest of the protocol: as §1
The target in test [23] is Gal(b1-3)GalNAc(b1-3)Gal(a1-4)Gal(b1-4)Glc. A digest of the protocol: as §1
In test [24] the target is Gal(b1-3)GlcNAc(b1-2)Man(a1-3)[Gal(b1-3)GlcNAc(b1-2)Man(a1-6)]Man(b1-4)GlcNAc(b1-4)GlcNAc. A digest of the protocol:
as §1

In test [25] the target is Gal(b1-3)GlcNAc(b1-3)Gal(b1-3)GlcNAc. In a few lines:
as §1

In test [26] the target is Gal(b1-3)GlcNAc(b1-3)Gal(b1-4)[Fuc(a1-3)]GlcNAc(b1-6)[Gal(b1-3)GlcNAc(b1-3)]Gal(b1-4)Glc. A digest of the protocol: as §1
The target of test [27] is Gal(b1-3)[Fuc(a1-4)]GlcNAc(b1-2)Man(a1-3)[Gal(b1-3)[Fuc(a1-4)]GlcNAc(b1-2)Man(a1-6)]Man(b1-4)GlcNAc(b1-4)GlcNAc. In a few lines: as §1
Test [28] concerns the target Gal(b1-3)[Fuc(a1-4)]GlcNAc(b1-3)Gal(b1-3)[Fuc(a1-4)]GlcNAc. A digest of the protocol:
as §1

Test [29] addresses Gal(b1-3)[Neu5Ac(b2-6)]GalNAc. A digest of the protocol: as §1
Test [30] concerns the target Gal(b1-4)GlcNAc(b1-2)Man(a1-3)Man(b1-4)GlcNAc(b1-4)GlcNAc. In a few lines: as §1
Test [31] concerns the target Gal(b1-4)GlcNAc(b1-2)Man(a1-3)[Man(a1-6)]Man(b1-4)GlcNAc(b1-4)GlcNAc. A digest of the protocol:
as §1

The target of a further test is Gal4S(b1-4)GlcNAc. In a few lines:
as §1

A further test concerns the target Glc(a1-4)Glc. A digest of the protocol: as §1
In a further test the target is GlcA(b1-3)GlcNAc. A digest of the protocol:
as §1

The target in the next test is GlcA(b1-6)Gal. A digest of the protocol: as §1
Test [32] deals with GlcNAc(a1-3)Gal(b1-4)GlcNAc. A digest of the protocol: as §1
Test [33] concerns the target GlcNAc(a1-4)Gal(b1-4)GlcNAc(b1-3)Gal(b1-4)Glc. A digest of the protocol:
as §1

The target in test [34] is GlcNAc(a1-6)Gal(b1-4)GlcNAc. A digest of the protocol:
as §1

Test [35] concerns the target GlcNAc(b1-2)Gal(b1-3)GalNAc. A digest of the protocol:
as §1

For test [36], the target named is GlcNAc(b1-4)GlcNAc(b1-4)GlcNAc. A digest of the protocol: as §1
The target in a further test is Kdn(a2-6)Gal(b1-4)GlcNAc. In a few lines: as §1
For test [37], the target named is Man(a1-3)[Man(a1-6)]Man(b1-4)GlcNAc(b1-4)GlcNAc. A digest of the protocol:
as §1

Test [38] deals with Neu5Ac(a2-3)Gal(b1-4)GlcNAc(b1-2)Man(a1-3)[Neu5Ac(a2-6)Gal(b1-4)GlcNAc(b1-2)Man(a1-6)]Man(b1-4)GlcNAc(b1-4)GlcNAc. In a few lines: as §1
In test [39] the target is Neu5Ac(a2-6)Gal(b1-4)GlcNAc(b1-3)GalNAc. In a few lines: as §1
The target in test [40] is Neu5Ac(a2-6)GlcNAc(b1-4)GlcNAc(b1-4)GlcNAc. A digest of the protocol: as §1

Only a selection was taken, and the strongest signals are over-represented in it overall.

B1: EcCDA (Encephalitazoon cuniculi), Q8SU65 (protein)
chain: MLLCLLYFTSSWCSGSDVPDVCTNSGMIAINFVDGPVRGVTDRILNTLDELGVKATFSFTVNQKAVGNVGQLYRRAVEEGHNVALRVDPSMDEGYQCLSQDALENNVDREIDTIDGLSGTEIRYAAVPICNGQVNSEMYNILTERGVLPVGYTFCPYDYDDPVGEFESMIEGSDPKHHSFIILMHDGQEADTSRLENMVKIGKDKGYRFVNMDECLQGYKGAPGDPELSLRGKGVESIGKGFLPFFLMMLVRLL
As to B1, the “glycan array binding signal (z-score)” value in [1] was 2.96; in test [2] it was -0.055; with Gal(a1-6)Glc it was 3.02; with Gal(b1-3)Gal it was -0.337; in [3], -0.363; in test [4] it was -0.234. For the same molecule, the “glycan array binding signal (z-score)” value in test [5] is -0.1; in the test with Gal3S(b1-3)GalNAc it was 0.115; in the test with Gal3S(b1-4)Glc, 0.022; in the test with Gal3S(b1-4)Glc6S, 5.58; in [6], 1.6; in the test with GalNAc(b1-4)GlcNAc it was -0.289. Moreover, the “glycan array binding signal (z-score)” value is -0.2 in test [7]; -0.34 in [8]; -0.476 in test [9]; -0.318 in test [10]; -0.322 in the test with Neu5Ac(a2-3)Gal(b1-4)Glc; -0.284 in test [11]. Further, the “glycan array binding signal (z-score)” value in the test with Neu5Ac(a2-3)GalNAc was 0.071; in test [12], 4.58.

B2: GH98CBM (Clostridium perfringens) (protein)
chain: EVYALEESRDVYLSDLDWLNATHGDDTKSKIVQKNHPFTPGNNNQSTKISLKMEDGSISEFEKGLGTIAGSPSTITYDISGAGVTKFFSYLGIDRSANPINEQYAKVDKIEVVVDGKVIYSTINQFPNGLTYETPAIKVDLNIPENAKRLQLKSYAGEKTWGDEVVYADAKFTAKGDFVN
B2: the “glycan array binding signal (z-score)” value in test [1] is 2.19; in [13] it was 4.81; in test [14], 6.66; in test [15], 8.52; in [16] it was 5.47; in [17], -0.209. Further, the “glycan array binding signal (z-score)” value in [18] was 0.041; in test [19], -0.235; in the test with Fuc(b1-3)GlcNAc, 0.118; in the test with GlcA(b1-3)Gal, -0.196; with GlcNAc(b1-6)GalNAc, -0.22; with GlcNAc3Prop(b1-4)GlcNAc, -0.189. Also, the “glycan array binding signal (z-score)” value with Man(b1-4)GlcNAc is -0.183; in test [20], -0.233; in test [21] it was -0.247; with Neu5Gc(a2-3)Gal(b1-4)Glc, -0.107.

B3: Lmo1413 (Listeria monocytogenes), Q8Y783 (protein)
chain: MKHAKKSLFTFIIFMTILSITFNPFSAKAAPLMLNLPAPQVDQLYIGDDYITGKLQQEVPMHYPGNAAYVLFNNKQYNITDYTVENDVNFRLKLPKTLEAGDTLNYFTITGNVLDPVAYPGQESYKLAGPFSPIEKANIQVNYVDETNQTLATSDTLSGKLGETYTTSPKAIDGYQVKETPTNATGTYTTNTETIQINYVYEKTAVEGANVSVEYINEATNESIAPTETLSGKIGTTFQAEVKEIDGYELSQVPSNQSGTYTDQTQSVIFKYKKITTPDEVAKDVTVTYKDTKGNQLADPVILKGDIGSTFETEAKSFKGYKLTKTPSNHSSVFTSDSQEVEYVYSKDDAVITPPVTPVNPDKPIINPVKPVNPATSTVPNKNISKKNTTKTVNQTGKTSTALQLPKTGDSENNLPLIIGVSLLISGVYIFTTRRKRVK
In the case of B3, the “glycan array binding signal (z-score)” value in the test with Gal(a1-3)Gal is -0.219; in test [22], 0.065; in the test with Gal(a1-3)GalNAc it was -0.056; in [23], -0.2; in test [24], -0.218; in [25] it was -0.215. In addition, the “glycan array binding signal (z-score)” value in [26] is -0.158; in test [27], 1.29; in [28] it was -0.139; in test [29], 2.02; in test [30], -0.199; in [31] it was -0.229. In addition, the “glycan array binding signal (z-score)” value is -0.075 with Gal4S(b1-4)GlcNAc; 2.23 with Glc(a1-4)Glc; 1.78 with GlcA(b1-3)GlcNAc; 0.693 with GlcA(b1-6)Gal; 1.66 in [32]; -0.095 in [33]. The “glycan array binding signal (z-score)” value in [34] is 1.42; in [35] it was 2.98; in test [36] it was 0.095; in the test with Kdn(a2-6)Gal(b1-4)GlcNAc, -0.144; in test [37], -0.231; in test [38], -0.29. In addition, the “glycan array binding signal (z-score)” value in [20] is 0.379; in test [39], -0.219; in test [40] it was -0.222; in test [12], -0.263; with Neu5Gc(a2-3)Gal(b1-4)Glc it was -0.252.
